# Screens from PubChem.
# Hits are enriched below; roughly 10% of the tested compounds scored in any of these assays.
# ALDH1A1 inh: inhibitors of human aldehyde dehydrogenase 1A1; hit rate 7.3% among 220,000; Potency, µM (top dose mostly 75.3 µM), without a hit: top-dose activity, negative = inhibition, usual class: inhibitors; Purified ALDH1A1, NADH fluorescence, propionaldehyde substrate; P00352;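 also: potency is read from the fitted curve at half-maximal effect; plate controls were no enzyme wells and a reference inhibitor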
# Target sequence (P00352 whole entry, looked up): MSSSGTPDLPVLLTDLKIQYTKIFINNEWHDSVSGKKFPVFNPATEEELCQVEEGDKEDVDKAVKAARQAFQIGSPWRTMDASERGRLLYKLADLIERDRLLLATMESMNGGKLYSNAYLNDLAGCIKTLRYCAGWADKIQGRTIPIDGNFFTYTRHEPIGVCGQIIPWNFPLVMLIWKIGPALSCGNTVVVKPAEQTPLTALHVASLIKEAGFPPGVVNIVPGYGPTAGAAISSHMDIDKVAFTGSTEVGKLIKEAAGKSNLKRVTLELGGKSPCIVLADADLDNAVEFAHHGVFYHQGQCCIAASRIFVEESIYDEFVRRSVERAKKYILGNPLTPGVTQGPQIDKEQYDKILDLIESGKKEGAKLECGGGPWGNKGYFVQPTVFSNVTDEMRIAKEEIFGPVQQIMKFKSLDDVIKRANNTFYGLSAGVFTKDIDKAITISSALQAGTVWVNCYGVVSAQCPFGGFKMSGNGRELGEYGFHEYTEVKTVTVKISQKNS
# Luc counter: counter-screen: inhibitors of Kinase-Glo firefly luciferase; Kinase-Glo luciferase, ATP luminescence, 8 min; Potency, µM (top dose mostly 38.3 µM), for inactives: at the top dose activity change, negative = inhibition, hits mostly inhibitors; hit rate 0.28% among 200,000; active = well fitted inhibition curve with a large enough effect; inconclusive = small, poorly fitted or top-dose-only effect; also: potency is read from the fitted curve at half-maximal effect; nearly all actives have a fitted effect of over 60% in size
#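 Inhibition of Kinase-Glo luciferase light generation was assessed at 10 uM ATP in pH 7.2 imidazole buffer, with luminescence measured after eight minutes at ambient temperature.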
# HPGD block: blocks human HPGD enzyme activity. P15428. purified HPGD, NADH fluorescence kinetic, PGE2 substrate. Potency, µM, for inactives: at the top dose activity change, negative = inhibition, usual class: inhibitors. hit rate 4.3% among 150,000; also: potency is read from the fitted curve at half-maximal effect
#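 NADH formation kinetics: reaction with 30 uM PGE2 and 1 mM NAD+ (final), 20 nM enzyme, Tris-HCl pH 8 with Tween 20, after 15 min compound preincubation at room temperature. Fluorescence change, last versus first of five reads.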
# PNC inhibitor: blocks assembly of the perinucleolar compartment; PC3M PTB-GFP, PNC prevalence imaging, 16 h; stronger effect = lower value; activity change (PNC), negative = inhibition, % at 10 µM; hit rate 3.1% among 140,000; AID 2417;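 active = readout at or below -70, meaning at least 70% loss of cells showing the perinucleolar compartment, a nuclear body marking cancer cells; inconclusive = readout between -30 and a set limit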;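 also: plate controls were DMSO wells for no effect and camptothecin positive control wells for full effect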
#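 Compounds are pinned in duplicate onto adhered PC3M cells stably expressing GFP-tagged PTB and incubated 16 h at 37 C. Cells are then fixed, nuclei stained with Hoechst, and PNC-positive cells counted.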
# Lamin A splicing: modulators of lamin A splicing. HeLa LMNA splicing GFP/RFP minigene ratio, 48 h. Potency, µM (top dose mostly 46.1 µM), inactives show at the top dose ratio change, negative = inhibition, hits mostly inhibitors. hit rate 0.01% among 200,000; active = well fitted inhibition curve with a large enough effect in the signal ratio, with a control signal flat, not every such curve was filed as active; inconclusive = small, poorly fitted or top-dose-only effect, or effect the other way, or a change in a side signal; the % refers to the signal ratio; also: potency is read from the fitted curve at half-maximal effect
#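 S3 HeLa cells stably expressing lamin A-EGFP splicing minigene plus DsRed2, 600 cells/well, 48 h compound exposure at 37C. Laser-scanning cytometry; analysed as GFP (500-530 nm)/RFP (575-640 nm) total intensity ratio; 0.5% DMSO vehicle.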
# * hit, by the source's call; ? = inconclusive; · = not tested or not shown; [ ] = remark or other dose. Unless noted, calls follow the shape of the dose curve; as a rule, active = well fitted inhibition curve with a large enough effect (not every such curve was filed as active); inconclusive = small, poorly fitted or top-dose-only effect, or another doubt; inactive = no such curve, though single readings can be large or run the other way. Unless noted, % is scaled to controls: 0 for no effect and ±100 for the full control effect.
SMILES,ALDH1A1 inh,Luc counter,HPGD block,PNC inhibitor,Lamin A splicing
CCN(C(=O)Nc1cn(CC(C)C)c(=O)c2ccccc12)c1cc(C)ccc1C,·,·,·,·,-2%[46 µM]
COCCNc1nc2nonc2nc1N(C)Cc1cccc2cnccc12,5µM*,-4%,·,·,13%[46 µM]
CCOC(=O)CSc1nc(N)c(C#N)c(-c2ccc(OC)cc2)c1C#N,?,·,·,34,-3%
COC(=O)c1c(NC(=O)/C=C/C(=O)O)sc(C)c1-c1ccc(C)cc1,?,4%,·,·,18%[46 µM]
C[C@H](N)c1nnc(SCc2ccc(Cl)cc2Cl)o1,9%,-3%,-7%,-13,2%
CCOC(=O)c1sc(=S)n(C)c1NC(=O)c1ccccc1C,10µM*,0%,10µM*,?,8%
COc1ccc(C(NC(=O)c2ccc(F)cc2)c2ccccc2)cc1 (centres undefined),22µM*,·,·,4,-10%
COC(=O)c1ccc(-c2ccco2)n1Cc1nc(-c2ccc(OC)c(OC)c2)oc1C,7.9µM*,-3%,?,?,?
COc1ccc2c(c1)C(=O)/C(=C/C=C/c1ccccc1)CC2,?,-5%,-21%,35,?
COc1ccc(/C=N/OC(=O)Nc2ccccc2)cc1[N+](=O)[O-],-39%,6%,-4%,23,-5%
O=C(CSc1nc2ccccc2n1S(=O)(=O)c1cccc([N+](=O)[O-])c1)NCCc1ccccc1,6%,2%,?,-113*,-2%
CC(CCc1ccccc1)NC(=O)c1ccc(NC(=O)c2ccccc2)cc1 (centres undefined),-4%,·,·,-6,-8%
O=C(CCc1nc2ccccc2[nH]1)NC1CCCCC1,-4%,2%,-12%,58,-4%
O=C(NCCc1ccc(Cl)cc1)c1nc(-c2cccc(F)c2)n2c1CCCCC2,·,·,·,·,-19%[46 µM]
CS(=O)(=O)Nc1cccc(-c2cncnc2NCc2cccnc2)c1,?,·,·,·,-8%
Cc1ccc(S(=O)(=O)C(C#N)c2nc3ccccc3nc2N2CC(C)OC(C)C2)cc1C (centres undefined),-12%,-1%,2%,-139*,7%
Cc1nn(C)cc1CNC(=O)c1cnn2c1NC(c1ccc(Br)cc1)CC2C(F)(F)F (centres undefined),-4%,-6%,-12%,-5,0%
N#CCCn1c(=O)c(-c2ccccc2)nc2cnc(Oc3cccc(Cl)c3)nc21,?,-3%,?,·,·
N#Cc1cccc(-c2nc(NCCN3CCOCC3)c3ccccc3n2)c1,18µM*,·,·,·,?
O=c1ccc2cc(S(=O)(=O)NCc3ccc(Cl)cc3)ccc2[nH]1,·,·,·,·,15%[46 µM]
CC(=O)Nc1ccc(S(=O)(=O)N2CCc3nc(-c4ccccc4)c4c(c3C2)CO[C@@H](C)C4)cc1,7%[13.5 µM],-10%[7.66 µM],-6%,·,1%[9.22 µM]
O=C(Nc1ccccc1C(=O)O)c1cccc(NC(=O)c2ccc(Br)o2)c1,?,3%,-25%,-21,-1%
O=C(c1cccc(F)c1)N1CCC2(CC1)CCN(c1ncccn1)CC2,-3%,-3%,-12%,·,·
O=C1CCCC1C(O)c1ccc2ccccc2c1 (centres undefined),5%,-2%,-2%,·,·
CCOC(=O)c1sc(NC(=O)C2C3C=CC(C3)C2C(=O)O)nc1C (centres undefined),0.5µM*,0%,-16%,-4,12%
SMILES,ALDH1A1 inh,Luc counter,HPGD block,PNC inhibitor,Lamin A splicing
Cc1ccc(Cn2nc(C)c(/C=N/NC(=O)c3cccnc3)c2C)cc1,-2%,-1%,·,·,·
Oc1cccc(C(=S)N2CCN(Cc3ccccc3)CC2)c1,11µM*,4%,14µM*,-24,-3%
Cc1ccccc1C(=O)NCCCc1ccccc1,-8%,0%,14µM*,39,5%
CCn1cc(C(=O)OCC(=O)Nc2ccc(C(C)C)cc2)c(=O)c2ccc(C)nc21,14µM*,3%,·,·,-11%[46 µM]
Cc1ccc2nc(-c3cccc(N)c3)[nH]c2c1,?,10µM*,?,37,-3%
COc1cccc(C2CC(C(F)(F)F)n3ncc(C(=O)NCc4ccco4)c3N2)c1 (centres undefined),-3%,1%,20µM*,-28,-7%
O=c1c(-c2ccc(F)cc2)[n+]([O-])c2ccccc2n1OCc1ccccn1,2%,0%,·,·,·
CCOc1ccc(S(=O)(=O)Nc2cccc(-c3ccc(N4CCCC4)nn3)c2)cc1,·,·,·,·,-19%[46 µM]
CN(C)S(=O)(=O)c1cccc(-n2sc3ccccc3c2=O)c1,0.22µM*,-7%,·,·,7%[46 µM]
CCOC(=O)c1[nH]cnc1C(=O)Nc1ccccn1,0.25µM*,·,·,28,0%
